Hit rate of the full screen: of about 360,000 compounds, about 10,000 (2.8%) were called active. Inconclusive results (about 4%) are left out. Calls come from the whole dose curve; as a rule, active = well fitted inhibition curve with a large enough effect; inconclusive = small, poorly fitted or top-dose-only effect; inactive = flat fitted curve, though single readings scatter. This excerpt belongs to a sample that is enriched for actives.
biological target: Serine/threonine-protein kinase PLK1 (Homo sapiens) (UniProt P53350); test: qHTS for Inhibitors of PLK1-PDB (polo-like kinase 1 - polo-box domain): Primary Screen; conditions: Plk1 PBD binding of FITC phosphopeptide, fluorescence polarization; note: nearly all actives have a fitted effect of over 65% in size; for max response, negative = inhibition: series mostly up to about 57 µM
Sequence (P53350 whole entry, looked up, the tested form may be a part): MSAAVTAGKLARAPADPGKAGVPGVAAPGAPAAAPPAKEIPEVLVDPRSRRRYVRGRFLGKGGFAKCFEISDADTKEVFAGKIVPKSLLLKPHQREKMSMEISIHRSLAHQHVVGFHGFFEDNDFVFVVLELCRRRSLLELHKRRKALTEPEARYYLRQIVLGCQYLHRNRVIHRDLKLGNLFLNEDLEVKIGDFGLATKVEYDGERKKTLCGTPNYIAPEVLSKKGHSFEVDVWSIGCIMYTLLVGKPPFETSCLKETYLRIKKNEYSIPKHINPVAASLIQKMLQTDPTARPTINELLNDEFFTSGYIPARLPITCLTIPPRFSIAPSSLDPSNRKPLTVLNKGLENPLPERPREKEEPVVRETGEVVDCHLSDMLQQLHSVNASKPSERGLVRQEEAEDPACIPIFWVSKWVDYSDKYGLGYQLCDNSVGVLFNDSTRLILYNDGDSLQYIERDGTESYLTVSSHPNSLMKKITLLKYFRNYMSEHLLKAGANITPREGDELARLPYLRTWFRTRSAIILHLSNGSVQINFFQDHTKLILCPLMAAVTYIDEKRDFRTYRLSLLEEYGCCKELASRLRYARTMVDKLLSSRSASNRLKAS
% is set by controls: 0 for no effect and ±100 for the full control effect; potency is the fitted concentration of half-maximal effect.

SMILES | max response, negative = inhibition | Potency
COc1ccc(-c2cnc3c(c2)C(=O)N([C@H](C)CO)C[C@@H](C)[C@H](CN(C)Cc2ccccc2)O3)cc1 | -12.1% (inactive) | 
COc1ccc(N(CC(=O)Nc2cc(OC)ccc2OC)S(=O)(=O)c2c(C)noc2C)cc1 | 2.36% (inactive) | 
CC1CCCCC1NC(=O)COc1ccc(C#N)cc1 (stereo unspecified) | -1.85% (inactive) | 
COc1ccc(C2CC(c3cccc(OC)c3)=NN2c2ccc(S(N)(=O)=O)cc2)cc1 (stereo unspecified) | -4.37% (inactive) | 
CC1(C(=O)NS(=O)(=O)c2ccc3ccccc3c2)CCN1C(=O)C1(c2ccc(Cl)cc2)CCC1 (stereo unspecified) |  | 42.3 µM (active)
COc1ccc(CNC(=O)CSc2n[nH]c(N)n2)cc1OC | -18.3% (inactive) | 
COc1ccc(C(O)c2nc(-c3ccc4c(c3)OCO4)cs2)cc1 (stereo unspecified) | 6.53% (inactive) | 
Cc1ccc(NC(=O)Cn2sc3ccccc3c2=O)cc1 |  | 2.38 µM (active)
C[C@H](CO)N1C[C@H](C)[C@@H](CN(C)C(=O)Nc2ccc3c(c2)OCO3)Oc2c(cccc2N(C)C)C1=O | -11.3% (inactive) | 
CCN(CC)CCn1cnc2c1c(=O)[nH]c(=O)n2Cc1ccccc1 | -4.34% (inactive) | 
CC1CCCC(NC(=O)COC(=O)c2ccccc2C(=O)N(C)C2CCCCC2)C1C (stereo unspecified) | -13.1% (inactive) | 
Cc1ccsc1/C=N/n1c(=S)[nH]nc(C)c1=O | -9.18% (inactive) | 
Cc1cc(C)nc(NS(=O)(=O)c2ccc(N/C=C\C(=O)c3cccs3)cc2)n1 |  | 26.7 µM (active)
CCCCOCCCNC(=O)C[C@@H]1C[C@@]2(C(=O)OCC)CCCC=C2N(CCC2=CCCCC2)C1=O | 4% (inactive) | 
CCOC(=O)CSc1nc(C)c(Oc2ccc(Cl)cc2Cl)c(=O)[nH]1 | -19.2% (inactive) | 
O=C(Nc1ccccc1)c1cc2ccccc2[nH]1 | 0% (inactive) | 
COCC(=O)N(C)C[C@H]1Oc2cc(Br)ccc2S(=O)(=O)N([C@H](C)CO)C[C@H]1C | 4.87% (inactive) | 
CC(C)CN1C(=O)CN(S(C)(=O)=O)CC1(C)C(=O)NCc1ccccc1 (stereo unspecified) | 4.65% (inactive) | 
COc1cc(C(=S)N2CCOCC2)cc(OC)c1OC(=O)c1ccc([N+](=O)[O-])cc1[N+](=O)[O-] | -24.3% (inactive) | 
Cc1nc(-c2ccccc2)sc1C(=O)/C=C/N(C)C |  | 29.9 µM (active)
Cc1noc(C)c1C(=O)N1CCC1(C)C(=O)NS(=O)(=O)c1ccc(C#N)cc1 (stereo unspecified) | -3.77% (inactive) | 
O=C(Nc1ccc2c(c1)CCC2)c1cccc(S(=O)(=O)Nc2ccccc2Cl)c1 | -7.42% (inactive) | 
O=C(NCc1ccccc1)C(c1ccc(F)cc1)N1CCN(C(=O)C2CCCO2)CC1 (stereo unspecified) | 1.19% (inactive) | 

SMILES | max response, negative = inhibition | Potency
Cc1ccc(-n2c(C)cc(C(=O)CSc3nnc4ccccn34)c2C)cc1 | -3.52% (inactive) | 
O=C(Nc1cccc2ccccc12)NC1CC1 | -14.1% (inactive) | 
CCc1nc2c(OCc3ccccc3)cccn2c1N(C)C(=O)c1ccco1 | 3.35% (inactive) | 
C=CCOc1ccc(/C=C2/C(=O)ON=C2C)cc1OCC |  | 1.89 µM (active)
O=C(NC1Cc2ccccc2C1)c1cc(COc2cccc(C(F)(F)F)c2)on1 | -5.34% (inactive) | 
Cc1cccc(C)c1NC(=O)C(c1cccc(F)c1)N1CCN(C)CC1 (stereo unspecified) | -7.61% (inactive) | 
COc1ccc(C(=O)N2CCCCC2C(=O)Nc2ccc(-n3nc(C)cc3C)cc2)o1 (stereo unspecified) |  | 23.8 µM (active)
CC1(C(=O)O)CCCN(C(=O)/C=C/c2ccccc2)C1 (stereo unspecified) | -5.95% (inactive) | 
CCOC(=O)[C@]12CCCC=C1N(CCC1=CCCCC1)C(=O)[C@H](CC(=O)N1CCOCC1)C2 | -15.5% (inactive) | 
CC(=O)Nc1cncc(-c2ccccc2CO)n1 | 3.65% (inactive) | 
CC(=O)Nc1cc(-c2cccc(CO)c2)cn2c(-c3cccc(C(F)(F)F)c3)cnc12 | -14.2% (inactive) | 
Cn1c(Cc2cccc3ccccc23)nnc1SCC(=O)N1CCN(c2cccc(Cl)c2)CC1 |  | 29.9 µM (active)
O=C(NCc1ccc(F)cc1F)[C@@H]1CCCN1C(=O)[C@@H]1CCCN1C(=O)c1cccc(Cl)c1 | -3.81% (inactive) | 
O=C(N/N=C\c1cccc(Br)c1)c1ccccc1-n1cccc1 | -3.78% (inactive) | 
COC(=O)c1ccc2nc(-c3ccc(F)cc3)c(Cc3ccc(C)cc3)n2c1 | 1.02% (inactive) | 
O=c1oc2ccccc2cc1-c1cn(-c2ccccc2)c(=S)[nH]1 | -16.2% (inactive) | 
Cc1ccc(NC(=O)C2CCCN2C(=O)OCc2ccccc2)cc1C (stereo unspecified) | 2.68% (inactive) | 
CC(CNC(=O)c1ccc(Br)o1)NC(=O)c1ccc(Br)o1 (stereo unspecified) |  | 2.99 µM (active)
Cc1ccc(CSCC2Nc3ccc(C(=O)N4CCN(c5ccc(F)cc5)CC4)cc3NC2=O)cc1 (stereo unspecified) |  | 8.44 µM (active)
Cc1cc(Cl)ccc1-c1nc(NCCN(C)C)nc2ccsc12 | -8.63% (inactive) | 
Cc1ccccc1CSc1nnc(-c2ccccc2)c(=O)[nH]1 | -22.2% (inactive) | 
CCCCC[C@@H]1C=C(C(=O)O)[C@H](c2ccc(C#N)cc2)N1S(=O)(=O)c1ccc(C)cc1 | -5.69% (inactive) | 
CCOC(=O)[C@]12CCC=C1N(Cc1ccco1)C(=O)[C@H](CC(=O)N1CCSCC1)C2 | -15.1% (inactive) | 

SMILES | max response, negative = inhibition | Potency
CC(C)c1ccc(-c2nn[nH]n2)cc1 | -8.56% (inactive) | 
CC(C)(O)C#Cc1ccc(CNC[C@H]2O[C@@H](n3cnc4c(=O)[nH]c(N)nc43)[C@H](O)[C@@H]2O)s1 | 0.0305% (inactive) | 
O=C(CN1C(=O)NC2(CCc3ccccc32)C1=O)NC1CCCCC1 (stereo unspecified) | 2.51% (inactive) | 
COc1ccc2c(c1)CCCO[C@]21O[C@H](CCO)C[C@H](O)[C@H]1O | -7.9% (inactive) | 
COc1ccc(Cl)cc1-n1c(=S)sc2c(=O)n(-c3ccc(F)cc3)c(SCC(=O)O)nc21 |  | 23.8 µM (active)
CCCCCCn1c(SCC(=O)c2ccccc2)nc2c1c(=O)[nH]c(=O)n2C | -19.2% (inactive) | 
COc1cccc(CNc2nc(NCc3ccccc3OC)nc3ccsc23)c1 | 5.58% (inactive) | 
C#Cc1cc(N2CCN(C(=O)c3ccoc3)CC2)n2nc(-c3cccc(Cl)c3)cc2n1 | -12% (inactive) | 
Cc1nc(C(F)(F)F)ccc1C(=O)N1CCC1(C)C(=O)NS(=O)(=O)c1ccccc1Cl (stereo unspecified) | -15.4% (inactive) | 
CN1CCN(C(=O)c2ccc(NC(=O)c3ccc(Br)o3)cc2)CC1 | -7.09% (inactive) | 
CSc1ccc(CN2CCC2(C)C(=O)Nc2ccc(C)c(O)c2)cc1 (stereo unspecified) | 4.93% (inactive) | 
FC(F)(F)C1CCCN(c2nsc3ccccc23)C1 (stereo unspecified) |  | 1.5 µM (active)
O=C(Nc1n[nH]c(C(F)(F)F)n1)c1cccs1 | -23.4% (inactive) | 
COc1cc(=O)[nH]c(=O)n1C(=O)Cc1ccccc1 |  | 2.99 µM (active)
CC(C)(C)C(=O)CSc1nc2ccccc2o1 | -18% (inactive) | 
CC(=O)c1cccc(-c2cnc3c(NC=O)cc(-c4ccc(N(C)C)cc4)cn23)c1 | -10.2% (inactive) | 
COc1cccc(NC(=O)CCc2nnc3ccc(N4CCC(C)CC4)nn23)c1 |  | 26.7 µM (active)
CC(=O)c1cccc(NC(=S)N2CCCC2)c1 | -6.15% (inactive) | 
CO[C@@H]1CN(C)C(=O)c2cc(NC(=O)C3CC3)ccc2OC[C@H](C)N(C(=O)CN2CCOCC2)C[C@@H]1C | -4.89% (inactive) | 
CN(Cc1ccc(C(F)(F)F)cc1)C(=O)[C@H]1O[C@@H](n2cnc3c(N)ncnc32)[C@H](O)[C@@H]1O | -3.67% (inactive) | 
O=C(NCc1nnnn1-c1ccc(Cl)cc1)c1ccc2c(c1)OCO2 | -15.4% (inactive) | 
Cc1ccc(NC(=O)COC(=O)CN2CCSC2=O)cc1F | 3.55% (inactive) | 
Cc1cccc(C)c1-n1nnnc1C(CCc1ccccc1)N1CCN(C/C=C/c2ccccc2)CC1 (stereo unspecified) | -10.6% (inactive) | 

SMILES | max response, negative = inhibition | Potency
S=c1[nH]nc(-c2cccs2)n1/N=C/c1cccs1 |  | 37.7 µM (active)
COc1ccc(S(=O)(=O)NCC(=O)NCc2cc(=O)n(C)c(=O)n2C)cc1F | -15.2% (inactive) | 
COc1cccc(CN(C)C(=O)CC23CC4CC(CC(C4)C2)C3)c1OC |  | 29.9 µM (active)
CCN(CC)c1ncnc2c1ncn2[C@H]1CN(Cc2cccs2)C[C@@H](CO)O1 | 2.82% (inactive) | 
O=C(COC(=O)/C=C/c1ccc(Cl)cc1)NC1CCS(=O)(=O)C1 (stereo unspecified) | 3.25% (inactive) | 
C#CCOc1ccc(/C=C2/C(=O)NN(c3ccccc3)C2=O)cc1OC |  | 18.9 µM (active)
CN1OC[C@@H]2CN(C(=O)c3cccc4ccccc34)[C@H](c3ccc(N4CCCCC4)cc3)C[C@@H]21 | -3.91% (inactive) | 
O[C@@H]1C[C@H](c2ccccc2)N(Cc2cccs2)C[C@H]1n1cc(C2CC2)nn1 | -0.363% (inactive) | 
CCCNC(=O)c1cc(C2CCCCN2S(=O)(=O)c2ccc(C#N)cc2)on1 (stereo unspecified) | 6.75% (inactive) | 
CCCN(CCC)C(=O)C1c2ccccc2Oc2ccccc21 | -4.59% (inactive) | 
O=C(c1ccc(C(F)(F)F)cc1)N1CCC(=O)N([C@H](COCc2ccccc2)Cc2ccccc2)CC1 | -8.35% (inactive) | 
CN1CCN(C(=O)c2ccc(-c3ccc(Br)cc3)o2)CC1 | -2.57% (inactive) | 
Cc1cc(C)n2c(NCc3ccccc3)c(CC(C)C)nc2n1 | 4.6% (inactive) | 
Cc1cc(C)n2nc(SCC(=O)NC(=O)NCc3ccco3)nc2n1 |  | 16.8 µM (active)
COC(=O)c1ccc(N2CCOCC2)c(NC(=O)c2ccc3c(c2)OCCO3)c1 | 0.435% (inactive) | 
N#Cc1ccc(/C=C2\CCn3c2nc2cc(C(=O)O)ccc2c3=O)cc1 | -8.35% (inactive) | 
O=C(COC(=O)Cc1ccc(Cl)cc1Cl)NCc1ccco1 | -7.73% (inactive) | 
CCN(CC)S(=O)(=O)c1ccc(N(C)Cc2cccc(OC)c2OC)nc1 | -1.33% (inactive) | 
CC(=O)Nc1ccc(C=CC(=O)c2ccc([N+](=O)[O-])cc2)cc1 | -8.08% (inactive) | 
O=C(Nc1ccc(N2CCCCC2)cc1)c1cc(S(=O)(=O)N2CCOCC2)ccc1F | 1.97% (inactive) | 
COc1cccc(-c2cnc3c(NC(C)=O)cc(-c4cccc(NC(C)=O)c4)cn23)c1 | -1.26% (inactive) | 
COC(=O)c1ccccc1N=Nc1c(C)[nH][nH]c1=O |  | 23.8 µM (active)

From PubChem BioAssay AID720504 (National Center for Advancing Translational Sciences (NCATS), 2013)
